In all, about 33,000 sequences were measured (“E-score (-0.5 to 0.5)”: median about -0.036, highest 2% from about 0.37 on). The sample holds the highest values, similar sequences and a random draw of the others, so the mix is not that of the screen.
These sequences were tested against T1, Yer064c (UniProt P40041) (assay: PBM E-score (8-mer binding enrichment) (E-score (-0.5 to 0.5)); higher = stronger / more preferred TF binding). Conditions: protein concentration: 200 nM; construct: GST-full length.
T1 sequence: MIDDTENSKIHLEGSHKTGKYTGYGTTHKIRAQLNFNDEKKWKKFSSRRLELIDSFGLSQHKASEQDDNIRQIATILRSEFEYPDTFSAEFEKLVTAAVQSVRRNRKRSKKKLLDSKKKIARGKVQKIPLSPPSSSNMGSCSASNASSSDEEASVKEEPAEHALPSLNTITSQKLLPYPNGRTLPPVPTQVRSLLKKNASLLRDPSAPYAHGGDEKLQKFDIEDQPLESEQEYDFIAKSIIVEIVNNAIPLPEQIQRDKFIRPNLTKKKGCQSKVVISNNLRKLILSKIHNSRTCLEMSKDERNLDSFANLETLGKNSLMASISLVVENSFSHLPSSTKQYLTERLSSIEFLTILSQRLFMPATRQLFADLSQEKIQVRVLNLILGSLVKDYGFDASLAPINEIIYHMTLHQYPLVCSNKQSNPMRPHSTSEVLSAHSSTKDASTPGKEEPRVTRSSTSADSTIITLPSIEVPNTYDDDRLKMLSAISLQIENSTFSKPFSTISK
Outline: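 PURExpress in vitro transcription/translation supplied GST-tagged yeast transcription factors, either full-length or DNA-binding domain. Applied at about 100-200 nM to universal all-10-mer Agilent arrays double-stranded by primer extension, the bound protein was detected with fluorescent anti-GST. E-scores, modified Wilcoxon-Mann-Whitney statistics, were given by the Universal PBM Analysis Suite to ungapped eight-base words pooled with their reverse complements after masliner normalisation.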

Row | Sequence | PBM E-score
1 | ATGTAGTC | 0.382
2 | ACAAGGGA | -0.248
3 | GAAGTCAC | 0.433
4 | GACTCCAA | 0.418
5 | TGCGGTAA | 0.0977
6 | GTATTGTA | -0.0603
7 | ATAGTCAC | 0.481
8 | GTAGAAAC | -0.119
9 | ACCTGGTC | -0.12
10 | ATGGAGTC | 0.398
11 | ACGCCACT | -0.186
12 | CATGTCTA | 0.205
13 | AAGCACTG | 0.0399
14 | AGTCATGA | 0.485
15 | AGCGATCC | -0.315
16 | ATCATCGA | 0.31
17 | CAATCGAC | 0.0905
18 | AGACTATA | 0.35
19 | ATGTCAGC | -0.0283
20 | TATAGTCA | 0.467
21 | CACTAAGA | 0.119
22 | GAGGTAAA | 0.122
23 | ACCTGACT | 0.44
24 | CAATAGTA | -0.0839
25 | CGTCAGGC | -0.19

Row | Sequence | PBM E-score
26 | ATAGTCAG | 0.454
27 | CAACTCCG | -0.12
28 | GAGGACAC | -0.221
29 | CTTTAACA | -0.0802
30 | CCAACACC | -0.158
31 | AGGACTCC | 0.335
32 | CGAATCAG | 0.384
33 | CGCGACAA | 0.124
34 | AAGTCAAG | 0.283
35 | GATTCAAA | 0.371
36 | CTACTCAG | 0.132
37 | AAAGAGTT | 0.219
38 | ACTCAATG | 0.302
39 | AAGGCTGT | -0.161
40 | GCTTTCAA | 0.0808
41 | CGTCAACC | -0.225
42 | AGTCACTA | 0.469
43 | CAGGTTGA | 0.0225
44 | CCAGATCA | 0.058
45 | AACCAGTC | 0.171
46 | ATATCATC | -0.113
47 | CTGTGGAA | 0.0224
48 | CCAGGATC | -0.0208
49 | CGTGACTC | 0.481
50 | AAGGAACG | -0.167

Row | Sequence | PBM E-score
51 | ATTGACTA | 0.428
52 | ACGGACCA | -0.125
53 | CTCAGTGA | 0.235
54 | TATTCCCA | 0.00714
55 | AAAAGGAT | -0.0899
56 | CGAAAAAA | 0.0432
57 | TCGTAGCA | 0.128
58 | AGAGTCAA | 0.436
59 | ACACTCTG | -0.0556
60 | AGGTAGGC | -0.231
61 | ACTCACAG | 0.353
62 | GAGTCTTA | 0.453
63 | AAGGATCC | -0.15
64 | AATTGACT | 0.391
65 | GCGACACC | -0.173
66 | GAGTCAAA | 0.461
67 | GACGAGAC | -0.0639
68 | AAGAGTGG | -0.242
69 | GACTTTAC | 0.234
70 | CGAGAACA | 0.0131
71 | CATCGGCC | -0.0369
72 | AGGACTTG | 0.0575
73 | ATAGGATG | 0.0522
74 | GAAGACTC | 0.446
75 | TAATGGCA | -0.172

Row | Sequence | PBM E-score
76 | ACATCGAT | 0.00682
77 | AGTCGTTG | 0.326
78 | TCGAGCCA | -0.00283
79 | ACAGCCTC | -0.308
80 | ATGTCATC | -0.179
81 | CCTGACTC | 0.481
82 | GGGGAGAC | -0.0271
83 | GAAGTGCC | -0.336
84 | ATGCCAGA | -0.0495
85 | CAAGACTA | 0.329
86 | GTGATTGA | 0.401
87 | CCGTAGTA | -0.15
88 | AGCCATTG | 0.247
89 | ATCTTCCG | -0.0471
90 | ACTCCACG | 0.0785
91 | ACGACGAT | 0.023
92 | GGCAGTAA | 0.0188
93 | AATCACTG | 0.375
94 | GAGGACCA | -0.0209
95 | GGACCATA | -0.109
96 | AAACTGAG | 0.144
97 | CGTCACAC | -0.155
98 | ATTGACAA | 0.0616
99 | AGGAGTTG | -0.0388
100 | CGTAATTA | -0.00543

Row | Sequence | PBM E-score
101 | ACTCAGGG | 0.311
102 | ATCGACAG | -0.109
103 | CATCATAA | 0.0722
104 | ACCGACTC | 0.328
105 | TAAAGTCA | 0.413
106 | ATTCAGCG | -0.0722
107 | GAGCGCGC | -0.194
108 | AATCACCC | 0.426
109 | CAAGTCAA | 0.196
110 | CAGAGTGG | -0.106
111 | CACTCATA | 0.259
112 | GTAGGAAA | 0.00646
113 | CAGTCGGA | 0.118
114 | AGATTCCA | 0.0276
115 | CATGATTC | 0.457
116 | AAGCACCG | -0.164
117 | ATCCCACG | 0.07
118 | AGATTGAT | 0.0609
119 | GGTCACGA | 0.0181
120 | CACGACGC | -0.163
121 | CGACTACA | 0.351
122 | GTCGTCAC | 0.142
123 | GCGGTTAC | 0.0193
124 | CAGAGTCA | 0.469
125 | ACCATACT | 0.0817

Row | Sequence | PBM E-score
126 | AGTGAGTG | 0.0771
127 | CTGAGCCA | 0.31
128 | ATTAGTAC | 0.205
129 | CACTATAA | -0.0109
130 | TGATTACA | 0.41
131 | AGCGAGTG | 0.0737
132 | TGAAGTAA | 0.0152
133 | AGGAGTCA | 0.486
134 | CACGACTA | 0.403
135 | AGCGACTC | 0.412
136 | TGGGCGAA | 0.0204
137 | GCGAATCA | 0.414
138 | GCAACTAA | 0.0789
139 | AAAAGTCC | -0.0242
140 | ATGCTAGA | -0.0387
141 | CTTTCCCC | -0.153
142 | AATCACCA | 0.374
143 | GGGACTTA | -0.0167
144 | AGCAAAAC | -0.0941
145 | GCGGAACA | 0.0307
146 | ATGACAAG | 0.0335
147 | AAATCACG | 0.264
148 | CTGTCATA | 0.0424
149 | AACTCGAA | -0.0714
150 | AGCCATGA | 0.282

Row | Sequence | PBM E-score
151 | CACTCTCA | -0.0477
152 | CGGTCATA | -0.0954
153 | GTCAATCA | 0.389
154 | CCTGGAAG | -0.1
155 | ATTAGTCG | 0.41
156 | AGACTCCT | 0.337
157 | ATAGGACG | -0.178
158 | ACTCAGCG | 0.269
159 | CCGGAGTA | 0.0206
160 | ACGGTACG | 0.0345
161 | CACTACCA | -0.0175
162 | GACTAGTC | 0.408
163 | GAGTTCGA | 0.185
164 | CGGGAGAA | -0.141
165 | GGCAGCAA | -0.355
166 | CCTTCAGC | -0.126
167 | GGATTCCA | 0.0871
168 | ACTAGTCT | 0.345
169 | ACGACTAA | 0.438
170 | GCGTCAGC | -0.304
171 | CGCCTTTA | 0.0724
172 | AAGCATTG | -0.159

Source: the supplement of paper PMC3334620
